Reference: PubChem BioAssay AID602399 (Sanford-Burnham Center for Chemical Genomics, 2012)
Screen size: about 360,000 compounds; about 2,800 (0.78%) were called active. Cut-off read from the data, not from the text of the source: active = inhibition above about 26%; inactive = the rest. The list comes from a sample in which actives are over-represented; it also holds similar structures and randomly drawn compounds.

tested on: Nicotinate-nucleotide adenylyltransferase NadD (Staphylococcus aureus N315); experiment: inhibitors of S. aureus NadD, primary screen, biochemical, colorimetric, uHTS (AID 602399); conditions: purified NadD enzyme, colorimetric absorbance read-out; at 20 µM; hits give high values

inhibition, active:
CCOc1ccc(CCN2C(=S)N([C@@H](CC(C)C)CN3CCC[C@@H]3CN3C(=S)NC[C@@H]3Cc3ccc(O)cc3)C[C@@H]2Cc2ccc(O)cc2)cc1 35%
NNc1cccc(C=Cc2ccccc2)cc1=O 33.2%
Cc1ccc(C(=O)COC(=O)c2cccc(N3C(=O)c4c(C)nc5ccccc5c4C3=O)c2)cc1C 29.7%
COc1cccc(OCc2cc(/C=N/NC(=O)c3nc(Cl)c(Cl)c(N)c3Cl)ccc2OC)c1 45.5%
Clc1ccccc1CSc1nnc(-c2ccco2)c(-c2ccco2)n1 29.3%
Cc1nn2c(c1-c1ccccc1)N=C(c1ccco1)CC2c1ccccc1 (centres undefined) 35.5%
O=C(NNc1c2ccccc2nc2ccccc12)c1cc2ccccc2cc1O 50.6%
O=C(NCC(=O)N1CCN(c2ccccc2O)CC1)c1ccc2ccccc2c1 31.5%
Cc1ccc(C(=O)NNC(=O)c2cc3cc4ccccc4nc3s2)cc1 31.4%
Cc1ccc(-c2nc(-c3cccnc3)sc2CC(=O)Nc2ccc(C)c(Cl)c2)cc1 30.9%
Clc1cccc(N=C2NN=C(c3ccc4c(c3)OCCO4)CS2)c1 31%
O=[N+]([O-])c1cc(Cl)cc(/C=N/NC(=S)Nc2cc(S(=O)(=O)N3CCOCC3)ccc2Cl)c1O 47.9%
Cc1ccc(CSCC2Nc3ccc(C(=O)N4CCN(c5ccc(F)cc5)CC4)cc3NC2=O)cc1 (centres undefined) 73.7%
O=C(N/N=C/c1ccc(Cl)cc1)c1nc2ccc([N+](=O)[O-])cc2c(=O)[nH]1 42.6%
O=C1Nc2ccc(Br)cc2/C1=N/N=C/C1=C(N2CCOCC2)C(=C\c2ccccc2)/CC1 30.5%
Cc1ccc(-n2c(C)cc(/C=N/Nc3ccc([N+](=O)[O-])cn3)c2C)c(C)c1 44.4%
Cc1nc(N2CCN(c3ccccn3)CC2)c2c(C)c(C(=O)Nc3ccc(F)c(Cl)c3)sc2n1 29.5%
O=C(Nc1nc2ccc([N+](=O)[O-])cc2s1)c1ccc(S(=O)(=O)N2CCCc3ccccc32)cc1 34.4%
COC(=O)c1ccc2nc(-c3ccc(C)cc3)c(Cc3ccc(OC)cc3C)n2c1 31.6%

inhibition, inactive:
CCN(CC)Cc1c(C(=O)N/N=C/c2cccc(OCc3ccc(F)cc3)c2)nnn1-c1nonc1N 13.1%
CNC(=S)NNC(=O)c1oc2nc(-c3ccccc3)cc(-c3ccco3)c2c1N 11.9%
COc1ccc(S(=O)(=O)N/N=C\c2ccc(OC)c(COc3ccc(C)cc3[N+](=O)[O-])c2)cc1 18.5%
Cc1cc(C)c2c(c1)cc(C)c1nnc(SCC(=O)Nc3cc(C)on3)n12 0.406%
Cc1ccc(C(=O)N/N=C\c2cc(Br)c(Br)o2)cn1 -3.68%
c1ccc(CN2CCC(N=C3NN=C(c4ccc5c(c4)OCCO5)CS3)CC2)cc1 17%
Cc1c(C(=O)OC(C)C)sc(NC(=O)c2cccnc2)c1C#N 7.06%
CCOC(=O)c1cccc(NC(=O)CCc2nnc3ccc(N4CCOCC4)nn23)c1 -5.9%
Cc1ccc(NC(=O)CCNC(=O)c2ccc([N+](=O)[O-])cc2)cc1S(=O)(=O)N1CCOCC1 0.847%
CC(=O)N1c2ccc(S(=O)(=O)N3CCC(C(=O)NC4CCCCC4C)CC3)cc2CC1C (centres undefined) 1.28%
CC(=O)Nc1ccc(NC(=O)C(C)n2c3ccccc3c3nc(=O)cc(C)n32)cc1 (centres undefined) 1.71%
Cc1ccc(Cl)cc1N1CCN(C(=O)c2cccc3c(=O)c(C)c(-c4ccccc4)oc23)CC1 4.56%
COc1ccc([N+](=O)[O-])cc1NCC(=O)c1ccc(C)cc1 7.38%
CCOC(=O)CC1COCCN1C(=O)c1cc(COc2ccc(F)c(F)c2)on1 (centres undefined) -4.39%
NNC(=O)c1cccc(COCC(F)(F)C(F)F)c1 10.9%
CCC/C=C(\CCC)C(NC(=O)Cc1ccccc1)c1ccc(C(=O)OC)cc1 (centres undefined) 10.4%
O=C1Nc2cc(Cl)c(Cl)cc2N(O)N1c1cc(Cl)cc(Cl)c1 -1.38%
COc1ccccc1C(=O)N/C(=C/c1ccco1)C(=O)Nc1ccc(C(=O)O)cc1 1.58%
CC(C)c1c(C(=O)N/N=C/c2ccccc2C(=O)O)nnn1-c1nonc1N -2.34%
CCCc1c(C(=O)Nc2ccc(F)cc2)cnn1-c1ccccc1 -0.321%
Cc1cccc(C2C3=C(CCCC3=O)N=C3c4ccccc4C(=O)C32)c1 (centres undefined) 3.15%
COc1ccccc1N(CC(=O)Nc1ccc(C)cc1Cl)S(=O)(=O)c1cccs1 -10.3%
Cc1ccc(C2=NN(C(=O)COc3ncnc4ccccc34)C(c3ccco3)C2)cc1 (centres undefined) 0.743%
COc1ccc(CC(=O)Nc2c3c(nn2-c2cccc(Cl)c2)CS(=O)C3)cc1 (centres undefined) 5.19%
Cc1ccc(C(=O)N(CN2CCCC2=O)c2ccc(F)cc2)cc1 -3.99%
O=C(NCCCCc1ccccc1)C1CC(c2ccc([N+](=O)[O-])cc2)=NO1 (centres undefined) -8.64%
Cc1nc(-c2ccc(F)cc2)c(CC(=O)Nc2cc(S(=O)(=O)N3CCCCC3)ccc2C)s1 6.89%
COc1ccc(C(=O)N2CCCC(C(=O)c3ccccc3OC)C2)cc1OC (centres undefined) -7.22%
Cc1noc(C)c1COC(=O)c1cc2ccccc2cc1O -3.66%
CC(OC(=O)c1ccccc1N1C(=O)C2C3CCC(C3)C2C1=O)C(=O)c1ccccc1 (centres undefined) -5.61%
CC1CCC2(CC1)NC(=O)N(CC(=O)c1cccn1C)C2=O (centres undefined) -3.17%
CCCCCN(C(=O)CCC(=O)OCC(=O)NCc1ccc(OC)cc1)c1c(N)n(CCCC)c(=O)[nH]c1=O -7.19%
Cc1c(C(=O)OCC(=O)N(CCC#N)c2ccccc2)oc2c1ccc1ccccc12 -4.25%
CCOC(=O)c1sc(=NC(=O)c2ccc(Br)cc2)n(C)c1C -0.0934%
Cc1ccc(-c2csc(N3CCN(c4cc5c(cc4Cl)nc(-c4ccncc4)n5CCOCCO)CC3)n2)cc1 -0.493%
O=C(COC(=O)c1cc(S(=O)(=O)N2CCOCC2)ccc1F)NC1CC1 -7.35%
CN(C)C(=O)Cn1c(=O)n(S(=O)(=O)c2ccccc2)c2ccccc21 -0.572%
Cc1c2cnn(-c3ccccc3)c(=O)c2c(C)n1CCCC(=O)N1CCN(C)CC1 4.17%
N#Cc1c(NC(=O)CCCl)sc2c1CCCCC2 -2.84%
CC1(C)OC(=O)C2=C(C[C@@H](C3CC3)O[C@H]2c2ccc(Cl)cc2)O1 -7.37%
COc1cc(Cl)cc(C2NC(=O)NC(C)=C2C(=O)NCc2ccccc2)c1O (centres undefined) -2.49%
COc1ccc(C(=O)OCC(=O)c2ccc(C)c(S(=O)(=O)N3CCOCC3)c2)cc1OC -14%
O=C(Nc1ccc(S(=O)(=O)Nc2nccs2)cc1)c1cc(=O)[nH]c2ccccc12 -0.912%
Oc1ccc(-c2cccc(-c3ccc(O)cc3)c2)cc1 0.612%
Cc1c(Cl)c([N+](=O)[O-])nn1CCCC(=O)NC(C)c1ccccc1 (centres undefined) 1.25%
CCCc1cc(=O)[nH]c(SCC(=O)Nc2sc3c(c2C#N)CCCC3)n1 0.874%
CSc1nsc(SC)c1NC(=O)OC1CCCCC1 -1.66%
CN1CCN(C(=O)/C(=C\c2ccc3c(c2)OCO3)NC(=O)c2cccs2)CC1 -6.87%
COc1cccc(CNCCc2c[nH]c3ccccc23)c1OCc1ccccc1F -4.86%
Cc1cc(C)c(OCC(=O)N(Cc2cccs2)C2CCS(=O)(=O)C2)c(C)c1 (centres undefined) -1.96%
CC1CN(C(=O)c2ccccc2NS(=O)(=O)c2cccc([N+](=O)[O-])c2)CC(C)O1 (centres undefined) 4.4%
CCCCC(=O)Nc1nc(C)c(-c2csc(Nc3ccc(Cl)cc3)n2)s1 20.5%
CC1CC(C)CN(C(=O)CCNC(=O)Cn2cnc3ccccc3c2=O)C1 (centres undefined) -4.11%
Cc1cc(C=O)c(C)n1-c1ccc(NC2CCCCC2)c([N+](=O)[O-])c1 0.0872%
C/C(N)=C(/C#N)C(=O)COC(=O)C1CCN(C(=O)c2ccc(Cl)cc2)CC1 -7.06%
O=C(CC1SC(=Nc2ccccc2)N(Cc2ccccn2)C1=O)Nc1cccc(Cl)c1 (centres undefined) 7.98%
C[C@H]1COC(=O)[C@H](CC(=O)OC(C)(C)C)C/C=C\C[C@@H](CC(=O)N[C@H](CO)Cc2ccccc2)C(=O)N1 -1.24%
CCn1c(SCC(=O)N/N=C/c2ccccc2OCC(=O)O)nnc1-c1ccc(C(C)(C)C)cc1 5.5%
Cc1cccc(-c2oc3ccc(-c4ccc5c(c4)OCO5)cc3c2C#Cc2cncn2C)c1 26.9%
Cc1cc2nc(-c3ccc(F)cc3)c(Cc3ccsc3)n2c(C)c1Br 16.1%
CCCCn1c(N)c(N(CCOC)C(=O)c2oc3ccc(OC)cc3c2C)c(=O)[nH]c1=O -3.15%
O=C(CSc1nnc(-c2cnccn2)n1Cc1ccco1)c1ccc(Cl)c(Cl)c1 10.3%
COc1ccc(NS(=O)(=O)c2cc(NC(=O)COc3ccccc3F)ccc2OC)cc1 -11.4%
COc1ccc2c3c1O[C@H]1C[C@@H](O)C=C[C@@]31CCN(C)C2 -4.23%
O=Cc1cn(-c2ccccc2)nc1-c1ccccn1 -0.605%
CCOCCCN1C(=O)C2C(C(=O)Nc3ccc(OCC)cc3)C3C=CC2(O3)C1C(=O)NC1CCCCC1 (centres undefined) -6.7%
COc1cc(C)c(C(C)C)cc1S(=O)(=O)n1ccnc1 -1.45%
COc1ccc(C)cc1NC(=O)c1cc(-c2ccccc2)nc2c1cnn2C(C)C -10.2%
CN(C)/C=C(\C#N)C(=O)c1cccnc1Oc1cccc(F)c1 -0.906%
CCOc1cc(/C=C2\C(=N)N3N=C(C)SC3=NC2=O)ccc1OCCOc1ccccc1 22.4%
Cc1c(S(=O)(=O)NCc2ccccc2)c(=O)n(C)c(=O)n1C -3.14%
COc1ccc(NC(=O)COc2ccc(C(=O)OCC(=O)N(C)C3CCS(=O)(=O)C3)cc2OC)cc1 (centres undefined) -2.63%
NS(=O)(=O)c1ccc(NC(=O)COC(=O)CCc2c[nH]c3ccccc23)cc1 -1.06%
Cc1c(CN2CCCCC2)c(O)n(CCO)c(=O)c1C#N -2.39%
O=S(=O)(c1ccc(-c2ccccc2)cc1)N1CCCC1 -5.08%
CC(=O)c1c(C)[nH]c(C(=O)OCC(=O)Nc2sc3c(c2C#N)CCCC3)c1C 6.3%
CC(=O)N1CCc2ccc(N)cc21 -3.06%
CSc1nnc2c(n1)OC(c1ccsc1)N(C(C)=O)c1ccccc1-2 (centres undefined) -0.91%
O=C(COC(=O)c1cccnc1Cl)Nc1ccc(S(=O)(=O)N2CCOCC2)cc1 -4.21%
O=C(O)CCCCCCCCc1cn(CN2C(=O)c3ccccc3C2=O)nn1 1.47%
